# Mcl1 Bid PPI: Mcl-1/Bid interaction inhibition; actives 0.97% (n = 220,000); TR-FRET Mcl-1/Bid-Dy647 peptide binding, 1536-well; inhibition, % at 21.7 µM; AID 1021;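 active = compounds that cut the binding signal by more than half at the single screening dose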;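 note: His-tagged Mcl-1 with europium anti-His antibody binding Bid BH3 peptide; 0% = Mcl-1 plus peptide wells and 100% = peptide-only wells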
# Target sequence (Q07820 whole entry, looked up): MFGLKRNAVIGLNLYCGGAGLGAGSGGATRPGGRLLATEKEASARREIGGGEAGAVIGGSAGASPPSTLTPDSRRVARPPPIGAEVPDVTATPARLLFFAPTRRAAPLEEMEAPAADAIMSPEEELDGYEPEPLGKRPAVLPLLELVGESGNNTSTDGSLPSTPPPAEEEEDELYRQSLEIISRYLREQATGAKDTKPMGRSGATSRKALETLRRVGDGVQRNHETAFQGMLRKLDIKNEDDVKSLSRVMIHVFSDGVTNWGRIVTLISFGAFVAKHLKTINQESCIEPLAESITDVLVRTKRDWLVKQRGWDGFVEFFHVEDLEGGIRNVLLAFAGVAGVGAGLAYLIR
# NCF1 inh: p47phox (human) inhibition. p47phox/p22phox peptide binding, fluorescence polarization, 2 h. P14598. actives 0.53% (n = 220,000). inhibition, % at 24.7 µM;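 note: 0% = p47phox with labelled peptide and 100% = labelled peptide alone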
# eIF4E-4G inh: inhibitors of eIF4E and eIF4G interaction in translation initiation | P63073+Q04637 | TR-FRET eIF4E-eIF4GI(517-606) binding, 2 h | inhibition, % at 21.7 µM | actives 0.37% (n = 220,000);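 note: 0% = full FRET control wells and 100% = background wells lacking eIF4GI fragment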
# Mcl1 Noxa PPI: Mcl-1/Noxa interaction inhibition; Q07820; inhibition, % at 21.7 µM; actives 1.5% (n = 220,000); TR-FRET Mcl-1/Noxa peptide binding, 2 h;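 active = compounds that cut the protein-peptide binding signal by more than 50% relative to plate controls in a single-dose test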;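 note: His-tagged Mcl-1 with rhodamine Noxa BH3 peptide and terbium anti-His antibody; 0% = Mcl-1 plus Noxa peptide wells and 100% = peptide-only wells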
# Bim-Mcl-1: inhibitors of Bim-Mcl-1 interaction, human | Q07820 | Bead-based flow cytometry, Bim peptide-Mcl-1 binding | inhibition, % at 10 µM | actives 0.1% (n = 190,000) | AID 1009; in the data active = inhibition above about 40%;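 note: 0% = no compound tracer wells and 100% = peptide blocker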
# 14-3-3 Bad inh: disrupts binding of bovine 14-3-3 zeta to phospho-Bad peptide; P63103; actives 0.71% (n = 220,000); TR-FRET 14-3-3zeta/Dy647-pBad peptide displacement, 1 h; inhibition, % at 21.7 µM; AID 781;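 active = inhibition above about 70%, limit read from the data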;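 note: 0% = full 14-3-3 plus peptide FRET controls and 100% = background without 14-3-3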
# Target sequence (P63103 whole entry, looked up): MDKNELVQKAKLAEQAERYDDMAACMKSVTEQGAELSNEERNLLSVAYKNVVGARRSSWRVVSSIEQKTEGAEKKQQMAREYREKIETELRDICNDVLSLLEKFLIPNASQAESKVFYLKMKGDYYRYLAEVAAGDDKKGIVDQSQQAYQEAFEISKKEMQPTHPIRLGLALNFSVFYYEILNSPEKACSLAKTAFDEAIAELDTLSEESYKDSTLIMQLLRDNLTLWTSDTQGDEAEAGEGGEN
# Starred values were filed as active, the others as inactive; / = no result given; [ ] = remark or other dose. Rows were chosen to be rich in hits. Some 3.3% of all compounds tested hit in one or more screens of this group.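 Rule for the calls, unless noted: active = inhibition above about 30% (limit read from the data); inactive = the rest.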
SMILES,Mcl1 Bid PPI,NCF1 inh,eIF4E-4G inh,Mcl1 Noxa PPI,Bim-Mcl-1,14-3-3 Bad inh
C=CCc1ccccc1OCC(O)CN1CCN(c2ccc(C)cc2)CC1 (centres undefined),-13,-10,0,19,-1,72*
Cc1ccc(-n2c(Cc3noc4ccccc34)n[nH]c2=S)cc1,-51,-6,2,17,-5,-3
COc1cc2nc(SCc3ccc(C(F)(F)F)cc3)n(Cc3cccs3)c(=N)c2cc1OC,-12,-20,-8,-4,0,-16
CC(C)(C)c1ccc2c(c1)C(=O)c1ccccc1C2=O,-37,-1,7,-14,-1,4
COc1ccc(C)c2sc(=NC(=O)c3ccccc3)n(C)c12,0,45*,3,-5,0,2
c1ccc(N2CCN(Cc3ccnc4ccccc34)CC2)cc1,3,1,3,25,-5,71*
C=CCNCCOCCOc1ccc(Cl)cc1C(C)(C)C,58*,-2,3,23,-2,52
NC(=O)CC(NC(=O)c1ccc(Br)cc1)c1ccc(NCCc2ccc(F)cc2)c([N+](=O)[O-])c1 (centres undefined),18,13,-2,12,/,13
COc1cccc(/C=N/n2c(-c3ccco3)nc3ccccc3c2=O)c1OC,7,-7,7,17,2,6
CCNc1nc(NCC)nc(OCCOC(=O)Nc2ccccc2)n1,-7,-3,-1,-8,2,7
Cc1ccc(N=C2NC(=O)/C(=C\c3cccs3)S2)cc1C,-13,-10,-7,26,-4,1
c1csc(Cc2nn3c(-c4n[nH]c5c4CCC5)nnc3s2)c1,-17,-12,-9,54*,2,0
CC(=O)C(C(C)=O)c1c(Cl)c(O)c(O)c2c(C(=O)c3ccccc3)coc12,1,-1,-2,56*,0,12
CCc1c(C(=O)Nc2cc(C)ccc2OC)[nH]c(C)c1C(C)=O,96*,-95,-16,6,2,-5
c1ccc2c(c1)oc1c(N3CCOCC3)ncnc12,28,-7,-2,31,-1,81*
Cc1ccc2nsnc2c1S(=O)(=O)NCCc1c(C)[nH]c2ccc(F)cc12,55*,-313,-3,8,0,5
Nc1nnc(CC(=O)N/N=C/c2cc([N+](=O)[O-])cc(Br)c2O)s1,-56,3,-2,56*,1,8
CC(C)CN(C(=O)COC(=O)c1ccc(-c2ccccc2)cc1)C1CCS(=O)(=O)C1 (centres undefined),2,-2,-4,1,-1,-3
C#CCOCCOCCOCCNc1nc(N2CCN(C(=O)Cn3cc(CCCN=C(N)N)nn3)CC2)nc(N2CCN(C(=O)Cn3cc(CCCN=C(N)N)nn3)CC2)n1,58*,15,3,42,-1,88*
CCOc1cc(S(=O)(=O)Nc2ccccc2CC)ccc1Cl,9,-8,-4,56*,-1,-9
Cc1cc(NC(=O)CSc2ccc(F)cc2)no1,-27,-5,-1,15,-2,6
Oc1ccc(/C=N/n2cc(-c3ccccc3)[nH]c2=S)cc1,-41,7,-3,73*,-9,-6
Cc1cc(C(=O)NC2CCCc3ccccc32)no1 (centres undefined),-6,-12,-2,14,46*,-9
Cc1ccc(NC(=O)Cn2c(O)c(N=NC(=O)c3cc([N+](=O)[O-])ccc3O)c3ccccc32)cc1,-29,-19,-5,50*,/,-2
O=S(=O)(NCc1ccccc1)c1cccc(S(=O)(=O)N2CCOCC2)c1,81*,8,7,-3,0,7
SMILES,Mcl1 Bid PPI,NCF1 inh,eIF4E-4G inh,Mcl1 Noxa PPI,Bim-Mcl-1,14-3-3 Bad inh
CC#C[C@]1(O)CC[C@H]2[C@@H]3CCC4=CC(=O)CCC4=C3[C@@H](c3ccc(N(C)C)cc3)C[C@@]21C,-24,0,4,67*,0,4
Cc1nc(Sc2ccc(Br)cc2)c(C#N)c(C)c1[N+](=O)[O-],4,-1,5,-1,/,-7
COCCCn1cc(C(=O)c2cc(OC)ccc2OCC(=O)N2CCCCC2C)cc(C#N)c1=O (centres undefined),-44,-2,-2,7,-1,-6
O=C(COc1ccc(Br)cc1Cl)c1ccc[nH]1,-1,-1,4,15,-3,1
COc1cc(OC)c2c(-c3ccccc3)cc(=O)oc2c1C(CCN1CCN(c2ccccc2)CC1)c1ccc(N(C)C)cc1 (centres undefined),-142,-2,-2,-20,/,3
Cn1nc([N+](=O)[O-])nc1S(C)(=O)=O,-29,16,10,1,2,43
O=C(Cc1cccs1)Nc1nnc(Cc2ccccc2)s1,-39,-54,17,82*,-17,-14
C/C(CC1CC2=C(CC1(C)C)C(C)(C)CCC2)=N\NC(N)=S (centres undefined),2,-2,-4,-5,-5,5
O=C(CP(=O)(c1ccccc1)c1ccccc1)Nc1nc2ccc(Cl)cc2s1,97*,-12,-1,12,/,46
CC1(C)CC2CC(C)(CN2Cc2c(O)ccc3ccccc23)C1 (centres undefined),-41,-5,5,15,3,-24
Fc1cc(F)c2nc(Nc3nc4cc5c(cc4s3)OCO5)sc2c1,91*,-49,4,99*,4,95*[fluorescence artefact?]
Cc1ccc2c(n1)sc1c(-c3ccc(Br)cc3)c(C#N)c(N)nc12,46,-36,-51,-11,2,61
CN1CCN(NC(=S)Nc2ccc(OC(F)F)cc2)CC1,-35,-3,-2,-3,0,17
NC(=O)Cc1ccc(Nc2nnc(-c3ccc(O)cc3)c3ccccc23)cc1,-4,-17,2,31,-6,6
O=C(CSc1nc2nn(-c3ccccc3)c(=O)c-2c2n1CCCCC2)NCCc1ccccc1,-12,2,-3,55*,0,-7
O=C1CCCC2=C1C(c1ccc(O)c(O)c1)Nc1ccc3ncccc3c12 (centres undefined),-24,-1,5,77*,5,-9
Cc1ccc(CN2CC(C(=O)Nc3ccc(F)c([N+](=O)[O-])c3)CC2=O)cc1 (centres undefined),-47,6,1,4,0,-11
Cc1ccc(C(=O)N2CCCC(c3ccc(Cl)cc3)=N2)cc1,15,-8,6,11,1,-10
CCO[C@H]1OC(C(=O)NCc2nc3ccccc3[nH]2)=C[C@@H](C)[C@@H]1CCCO,-10,-2,2,-8,0,-5
CCS(=O)(=O)c1ccc2oc(Nc3ccc(C(C)C)cc3)nc2c1,6,8,44*,-3,-11,33
O=c1[nH]sc2ccccc12,-65,5,12,13,-5,1
COC(=O)C1SCC2C(=O)N(Cc3ccc(Cl)c(Cl)c3)CC(=O)N21 (centres undefined),-8,3,-2,16,0,0
CN(C)c1ccc(/C=C2\N=C(c3ccc(Cl)c([N+](=O)[O-])c3)NC2=O)cc1,40,/,11,73*,0,57
Cc1ccccc1C(=O)NC(C(N)=O)P(=O)(OC(C)C)OC(C)C (centres undefined),-16,-4,-9,5,/,-14

# Screening data from PubChem.
